Assay outcomes (PubChem BioAssay)
Shown are actives, neighbours in structure and some others; about 18% of the full set was active somewhere.
DT40 TDP1 CPT = qHTS for Inhibitors of human tyrosyl-DNA phosphodiesterase 1 (TDP1): qHTS in cells in presence of CPT; hit rate 12% among 420,000; Potency, µM (series often up to 46.2 µM), for the others: at the highest dose activity change, negative = growth inhibition, hits mostly inhibitors; chicken DT40 Tdp1-/-;hTDP1 cells + 20 nM CPT, ATP luminescence, 48 h; note: potency is the fitted concentration of half-maximal effect; nearly all actives have a fitted effect of over 55% in size
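Cell growth measured by CellTiter-Glo luminescence after a minimum 48 h, 37 C compound exposure with 20 nM CPT in Tdp1-knockout DT40 cells stably expressing hTDP1, seeded 400/well; qHTS titration format.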
IL1B secr inh = qHTS for Inhibitors of Inflammasome Signaling: IL-1-beta AlphaLISA Primary Screen | THP-1 LPS/ATP IL-1B secretion, AlphaLISA, 16 h; hits give low values | activity change, % at 57.5 µM | hit rate 4.7% among 360,000 | AID 743279, 2014; in the data active = activity change below about -50%; inconclusive = mostly about -30% to -49%
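THP-1 cells pretreated 1 hr with compounds (up to 57.5 uM final), then stimulated with LPS (250 ng/mL final) plus ATP (1.25 mM final); secreted IL-1B measured by AlphaLISA after 16 hr, decreased signal indicating inhibition.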
RORg inh = qHTS for inhibitors of ROR gamma transcriptional activity; Drosophila S2 Gal4-RORgamma UAS-luciferase reporter, 20 h; Nuclear receptor ROR-gamma (Mus musculus), P51450; AID 2551, 2010; hit rate 5.4% among 310,000; Potency, µM (top dose mostly 53.6 µM), inactives show at the highest dose activity change, negative = inhibition, most hits filed as inhibitors; note: potency is the fitted concentration of half-maximal effect; nearly all actives have a fitted effect of over 60% in size
Target sequence (P51450 whole entry, looked up, the tested form may be a part): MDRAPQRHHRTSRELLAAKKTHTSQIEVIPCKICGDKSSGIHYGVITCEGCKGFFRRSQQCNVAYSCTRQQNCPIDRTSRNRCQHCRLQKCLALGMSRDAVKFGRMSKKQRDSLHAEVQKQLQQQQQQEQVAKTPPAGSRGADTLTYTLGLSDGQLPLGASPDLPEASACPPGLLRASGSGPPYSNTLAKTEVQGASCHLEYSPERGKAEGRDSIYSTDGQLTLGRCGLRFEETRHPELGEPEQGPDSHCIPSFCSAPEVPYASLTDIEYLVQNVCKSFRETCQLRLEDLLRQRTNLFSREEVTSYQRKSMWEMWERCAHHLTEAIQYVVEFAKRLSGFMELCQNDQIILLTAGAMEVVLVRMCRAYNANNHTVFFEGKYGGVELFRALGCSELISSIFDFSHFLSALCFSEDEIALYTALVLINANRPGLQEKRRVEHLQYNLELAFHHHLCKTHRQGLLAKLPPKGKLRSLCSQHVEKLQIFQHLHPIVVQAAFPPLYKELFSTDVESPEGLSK
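Read-out: Photinus luciferase luminescence; inhibitors lower reporter signal. Insect Schneider cells with Gal4-ROR gamma fusion under metallothionein promoter, UAS reporter; 700 uM final copper sulfate induction, 20 hr, ambient temperature.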
Gal4-VP16 FLuc = VP16 counterscreen qHTS for inhibitors of ROR gamma transcriptional activity | Potency, µM (highest dose often 53.6 µM), for inactives: at the highest dose activity, negative = inhibition, usual class: inhibitors | hit rate 3.5% among 310,000 | Drosophila S2 Gal4-VP16 UAS-luciferase, luminescence, 20 h | AID 2546, 2010;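 note: Gal4-VP16 expression switched on by copper sulfate through the metallothionein promoter; potency is the fitted concentration of half-maximal effect; nearly all actives have a fitted effect of over 50% in size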
TDP1 cell noCPT = qHTS for Inhibitors of human tyrosyl-DNA phosphodiesterase 1 (TDP1): qHTS in cells in absence of CPT; hit rate 15% among 420,000; Potency, µM (highest dose often 46.2 µM), inactives show at the highest dose activity change, negative = growth inhibition, most hits filed as inhibitors; AID 686978, 2013; DT40 Tdp1-/- hTDP1 cells, no CPT, ATP luminescence, 48 h; note: potency is the fitted concentration of half-maximal effect; nearly all actives have a fitted effect of over 55% in size
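Growth kinetics read by CellTiter-Glo luminescence after ≥48 hr at 37 °C. Cells: DT40 Tdp1-/- stably carrying human TDP1, 400 per well, compound exposure in the absence of CPT (DMSO vehicle).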
LDHA block = qHTS assay for inhibitors of human lactate dehydrogenase | L-lactate dehydrogenase A chain (Homo sapiens), P00338 | purified LDHA, NADH/diaphorase-resazurin fluorescence; hits give low values | activity change, % (values are at about 110 or 230 µM) | hit rate 0.15% among 480,000 | AID 1347041, 2019; in the data active = activity change below about -30%; inconclusive = mostly about -25% to -30%;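 note: plate controls were DMSO wells for no effect and wells without enzyme for full effect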
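Remaining NADH was detected by diaphorase (0.133 mg/mL) converting 37 µM resazurin to fluorescent resorufin, read at 0 and 20 minutes. The preceding 5-minute room-temperature reaction used 2 nM LDHA, 0.2 mM sodium pyruvate and 0.06 mM NADH at pH 7.4.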
Active calls of the source: *; u = inconclusive; x = no result shown. Unless noted, calls come from the whole dose curve; as a rule, active = well fitted curve in the direction sought with a large enough effect; inconclusive = small, poorly fitted or top-dose-only effect, or another doubt; inactive = no such curve, though single readings can be large; an effect the other way counts as inactive or inconclusive. Unless noted, % is set by controls: 0 for no effect and ±100 for the full control effect.

SMILES	DT40 TDP1 CPT	IL1B secr inh	RORg inh	Gal4-VP16 FLuc	TDP1 cell noCPT	LDHA block
Cc1nc(-c2cccc(S(=O)(=O)N3CCCCCC3)c2)cs1	-12.2%	-7.4	17.7%	u	u	-1.2
O=S(=O)(Nc1cccc2c1CCCC2)c1ccc(F)c(F)c1	x	x	x	x	x	11.8
CCNC(=O)NC(=O)C(C)N(C)Cc1cccs1 (stereo unspecified)	x	x	x	x	x	-6.7
NC(=O)c1cc(Cl)ccc1OCc1cccc(C(F)(F)F)c1	x	x	x	x	x	2.2
Cc1ccc2c(C)c(C(=O)N3CCCCC3CO)oc2c1C (stereo unspecified)	18.4µM*	-0.6	8.6%	-6.4%	13µM*	-0.7
CC(C)(C)NC(=O)CSc1nc2ccc(NC(=O)CSc3nnc(N)s3)cc2s1	20.6µM*	-8.3	25.8%	u	9.2µM*	-8.3
Cc1ccc(S(=O)(=O)N(C)C)cc1NC(=S)N1CCN(Cc2ccc3c(c2)OCO3)CC1	14.6µM*	30.0	18.0%	-4.9%	16.4µM*	-6.3
Cc1cc(C(=O)N2CCCc3ccccc32)c2ccccc2n1	x	x	x	x	x	12.3
COC(=O)c1ccccc1	x	x	5.9%	-4.5%	x	x
COc1cccc(C2c3c(ncn(CCN4CCOCC4)c3=N)Oc3ccc4ccccc4c32)c1 (stereo unspecified)	x	x	x	x	x	6.8
CCCC(C)NC(=O)Cc1c(C)[nH]c2ccc(F)cc12 (stereo unspecified)	x	x	x	x	x	0.2
Cc1c(C(=O)NCc2ccc3c(c2)OCCO3)sc(=O)n1Cc1ccccc1F	u	-1.9	x	x	u	-2.9
CCCS(=O)(=O)c1c(S(=O)(=O)CCC)c2cc(C(C)(C)C)ccn2c1C(=O)c1ccccc1	18.4µM*	x	x	x	16.4µM*	-0.8
CC(=O)C1=C(O)C(=O)N(c2ccc(Br)cn2)C1c1ccccc1[N+](=O)[O-] (stereo unspecified)	-10.2%	4.1	u	-5.1%	-28.3%	-2.8
CCOc1ccccc1Oc1coc2cc(OC(=O)c3ccc(F)cc3)ccc2c1=O	x	x	x	x	x	-5.9
COc1ccc(C)cc1S(=O)(=O)N(CC(=O)Nc1cccc([N+](=O)[O-])c1)c1cc(C)cc(C)c1	-11.8%	0.0	u	u	u	2.5
N#C/C(=C/c1ccccc1OCc1ccccc1)c1nc2ccccc2[nH]1	x	x	x	x	x	3.3
Cc1ccc(C(=O)Nc2cccc(NC(=O)c3cccs3)c2)c(C)c1	-66.9%	0.8	73.3%	22.3%	16.4µM*	-0.2
O=C(NCCN1C(=O)S/C(=C\c2cccnc2)C1=O)C1=NN(c2ccccc2)C(=O)CC1	u	0.0	-28.5%	4.1%	23.1µM*	-1.9
c1csc(C2Nc3ccccc3-c3nc4ccccc4n32)c1 (stereo unspecified)	16.4µM*	u	1.3%	-12.9%	u	0.8
CN(C)c1cc2c(cc1NC(=O)c1ccc(F)cc1)n(C)c(=O)n2C	u	x	x	x	23.1µM*	11.1
CCO[C@H]1OC(C(=O)N2CCN(Cc3ccc4c(c3)OCO4)CC2)=C[C@@H](c2ccccc2)[C@@H]1CCCO	u	-8.1	15.8%	11.3%	u	-0.8
Cc1cc(=O)oc2cc(OC(=O)COc3ccccc3)ccc12	x	x	x	x	x	0.1
CCN(CC)CCn1c2c(c(SCC(=O)Nc3ccccc3Cl)nc1=O)CCC2	-1.5%	-52.0*	x	x	-6.3%	-6.8
Cc1cc(C)nc(/N=C(\N)Nc2ccc(F)c([N+](=O)[O-])c2)n1	u	-92.4*	-22.1%	0.7%	u	-3.4
SMILES	DT40 TDP1 CPT	IL1B secr inh	RORg inh	Gal4-VP16 FLuc	TDP1 cell noCPT	LDHA block
COc1cc(NS(=O)(=O)c2ccc(Nc3nc(-c4ccccn4)cs3)cc2)nc(OC)n1	-4.1%	11.1	-4.7%	2.2%	1.7%	-20.0
CC(C)(C)c1ccc(OCC(=O)NNC(=O)c2cccnc2)cc1	1.4%	4.0	9.5%	2.0%	-7.1%	-6.3
CCOCCCNC(=O)c1ccc2c(c1)ncn2-c1ccc(C)cc1C	-26.2%	-16.2	7.5%	1.4%	16.4µM*	-6.2
Cc1ccc(NC(=O)c2ccc(NCCCN3CCC(C)CC3)c([N+](=O)[O-])c2)c(C)c1	u	u	5.1%	1.2%	16.4µM*	-4.4
CC(O)[C@H]1CNC(=O)C(=O)N1CCc1cccc2ccccc12 (stereo partly specified)	-0.6%	21.1	-31.1%	-2.0%	-9.7%	-2.8
CCCCn1nc(C(=O)NC2CCCCC2)c2ccccc2c1=O	u	-7.7	x	x	11.6µM*	-10.0
CCOC(=O)c1ccc(NC(=S)NCCc2ccccc2)cc1	u	66.7	8.91µM*	u	20.6µM*	-2.3
Cc1nnc(Sc2nc3c(c(=O)[nH]c(=O)n3C)n2CCc2ccccc2)s1	-18.2%	-5.7	9.6%	-6.5%	-26.8%	-3.1
CC(C)Oc1ccc(C(=O)Nc2nc3c(s2)CC(C(C)(C)C)CC3)cc1 (stereo unspecified)	16.4µM*	x	x	x	13µM*	-7.7
Cc1ccnc(SCCn2c(N3CCC(C)CC3)nc3c2c(=O)n(C)c(=O)n3C)n1	u	47.7	x	x	23.1µM*	-4.4
CC(C)c1ccc(NC(=S)NN2C(C)CCCC2C)cc1 (stereo unspecified)	-2.3%	99.0	1.58µM*	6.31µM*	-16.1%	-8.6
N#Cc1ccc(OCC(O)CN2CCN(c3ncc(C(F)(F)F)cc3Cl)CC2)cc1 (stereo unspecified)	u	-65.1*	-24.4%	0.0%	14.6µM*	0.4
O=[N+]([O-])c1ccc(-n2nnnc2-c2ccccc2)c([N+](=O)[O-])c1	3.66µM*	-64.1*	3.98µM*	5.62µM*	2.91µM*	21.3
O=C(/C(=C\c1ccc(Cl)cc1Cl)c1nc2ccccc2o1)c1ccccc1	x	x	x	x	x	1.2
Cc1nc2ccccc2c(=O)n1CCc1ccccc1	u	38.0	29.7%	-0.5%	u	-3.3
CCn1c(=O)n(CC)c2cc(N3CCCCC3)c(NC(=O)Nc3cc(C)cc(C)c3)cc21	5.8µM*	x	x	x	6.51µM*	10.4
CN(CC(=O)Nc1ccccc1Cl)Cc1ncc(-c2ccc(F)cc2)o1	x	x	x	x	x	-2.5
COc1ccc(/C=N/NC(=S)Nc2ccccc2)cc1COc1ccc(Br)cc1	14.6µM*	39.2	0.316µM*	2.24µM*	u	-4.5
Cc1cccc(C)c1NC(=S)N/N=C/c1c(Cl)cccc1Cl	u	4.1	0.501µM*	2.51µM*	20.6µM*	-4.1
CCOC(=O)c1noc2nc(C)nc(Nc3cccc(C(F)(F)F)c3)c12	x	x	x	x	x	0.6
